These results are taken from PubChem BioAssay (NCATS).

Molecules are shown by their SMILES. “And” between values parts separate entries of the source, which are not always exact repeats. Identical values can stand only once. Records with an inconclusive call do not appear. A number with no mark means an inactive call. The source made the active and inactive calls. The call rests on the fitted dose curve; in most records, active means well fitted curve in the direction sought with a large enough effect; inconclusive means small, poorly fitted or top-dose-only effect, or another doubt; inactive means no such curve, though single readings can be large; an effect the other way counts as inactive or inconclusive.

The target in test [1] is Cellular tumor antigen p53 (Homo sapiens) (UniProt P04637). As to the kind of experiment: Primary qHTS for small molecule compounds that upregulate eGFP-tagged delta133p53alpha (in N-terminal) cells. (AID 2060322). Further: nearly all actives have a fitted effect of over 75% in size. Further: potency means the concentration at half of the fitted maximal effect.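 On activation: series mostly up to about 56 µM; 0% = DMSO vehicle and 100% = reference activator.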 The following applies: NCI-H358 eGFP-delta133p53alpha fluorescence, 24 h; activation: active compounds read high. Summed up:
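NCI-H358 cells pre-induced 24 h with 10 ng/ml doxycycline to express N-terminal eGFP-delta133p53alpha, then dosed 24 h at 37C without doxycycline; fixed, Hoechst-stained, GFP intensity by laser scanning cytometry, normalized to DMSO (0%) and 57.5 uM 5-azacytidine (100%).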

The target of test [2] is Aldehyde dehydrogenase, mitochondrial (Homo sapiens) (UniProt P05091). As to the kind of experiment: qHTS for Inhibitors of the Aldehyde Dehydrogenase Family (ALDH2) Primary screen (AID 2061308).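 Further: plate controls were vehicle for no effect and reference inhibitor for full effect; nearly all actives have a fitted effect of over 55% in size.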 On the technique in general: In qHTS, concentration-response curves come from the screen itself.
Test [3] concerns the target Retinaldehyde dehydrogenase 3 (Homo sapiens) (UniProt P47895). As to the kind of experiment: qHTS for Inhibitors of the Aldehyde Dehydrogenase Family (ALDH1A3) Primary screen (AID 2061315).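 Further: plate controls were DMSO vehicle for no effect and reference inhibitor for full effect.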
Test [4] in a line: BET inhibitor-based combinations targeting novel dependencies in MECOM-rearranged (r) AML: OCI-AML3 cell line (AID 2202232). Further: nearly all actives have a fitted effect of over 35% in size. Further: potency means the concentration at half of the fitted maximal effect. The settings on record: Potency: OCI-AML3 viability. Summed up: (§1)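 Viability of cells (500 per well) is scored by luminescent CellTiter-Glo at 48 hr post-dosing. Eleven-point titrations are normalized to DMSO and empty controls and reduced to AUC values.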

The nature of test [5]: BET inhibitor-based combinations targeting novel dependencies in MECOM-rearranged (r) AML: MV-4-11 cell line (AID 2202233). Further: nearly all actives have a fitted effect of over 45% in size. Further: potency means the concentration at half of the fitted maximal effect. The gist of the method: (§2)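 Using pin-tool transfer, drugs were added in 11 doses to cells (500/well), incubated 48 hr, and assessed with CellTiter-Glo. Z-AUC is a mean-centring transformation applied separately to each screened line.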
Test [6] in a line: BET inhibitor-based combinations targeting novel dependencies in MECOM-rearranged (r) AML: HNT-34 cell line (AID 2202234). Further: nearly all actives have a fitted effect of over 35% in size. Further: potency means the concentration at half of the fitted maximal effect. Summed up:
as §2

Test [7] can be described thus: BET inhibitor-based combinations targeting novel dependencies in MECOM-rearranged (r) AML: UCSD-AML1 cell line (AID 2202235). Further: nearly all actives have a fitted effect of over 40% in size. Further: potency means the concentration at half of the fitted maximal effect. Summed up: as §2
Test [8] is described as follows: BET inhibitor-based combinations targeting novel dependencies in MECOM-rearranged (r) AML: AML-194 cell line (AID 2202237; further: nearly all actives have a fitted effect of over 40% in size; further: potency means the concentration at half of the fitted maximal effect). The gist of the method:
as §1

Test [9] can be described thus: BET inhibitor-based combinations targeting novel dependencies in MECOM-rearranged (r) AML: AML-191 cell line (AID 2202236; further: nearly all actives have a fitted effect of over 35% in size; further: potency means the concentration at half of the fitted maximal effect). The gist of the method: as §1
Test [10] is described as follows: BET inhibitor-based combinations targeting novel dependencies in MECOM-rearranged (r) AML: SET-2 cell line (AID 2202231).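 Further: plate controls were DMSO treated cells for no effect and wells without cells for full effect; nearly all actives have a fitted effect of over 35% in size.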 The settings on record: SET-2 AML cells viability, CellTiter-Glo luminescence, 48 h; viability: active compounds read low, series mostly up to about 46 µM. The gist of the method:
as §1
(Cellular ATP, detected with luciferase, serves as a proxy for viable cell number.)

Chain of Cellular tumor antigen p53 (Homo sapiens) (P04637 whole entry, looked up): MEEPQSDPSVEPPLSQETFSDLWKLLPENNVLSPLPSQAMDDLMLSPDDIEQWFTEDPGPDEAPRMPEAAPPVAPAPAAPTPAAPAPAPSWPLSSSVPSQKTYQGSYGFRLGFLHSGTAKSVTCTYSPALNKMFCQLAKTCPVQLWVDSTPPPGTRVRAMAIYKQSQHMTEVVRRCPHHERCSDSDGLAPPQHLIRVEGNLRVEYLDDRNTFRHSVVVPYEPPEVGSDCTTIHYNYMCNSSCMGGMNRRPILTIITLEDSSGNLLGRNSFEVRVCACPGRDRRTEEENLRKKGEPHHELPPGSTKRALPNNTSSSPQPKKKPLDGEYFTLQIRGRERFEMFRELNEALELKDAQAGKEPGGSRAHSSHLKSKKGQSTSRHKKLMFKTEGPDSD

With `CC(C)c1cc(CNc2nc(Nc3cc(C4CC4)[nH]n3)cc(N3CCN(C)CC3)n2)on1`, the Potency in test [1] is 4.26 µM (active); in test [4] it was 4.68 µM (active); in test [5] it was 0.0742 µM (active); in test [6] it was 0.0934 µM (active); in test [7] it was 0.742 µM (active); in test [8] it was 0.0934 µM (active). For the same compound, the Potency entry in [2] and in [3] was “inactive” in each case.

For the compound `COc1cc2c(Oc3ccc4[nH]c(C)cc4c3F)ncnc2cc1OCCCN1CCCC1`, the Potency is 24.3 µM (active) and 23.9 µM (active) in [1]; 13.2 µM (active) in test [4]; 18.6 µM (active) in test [5]; 11.8 µM (active) in [6]; 16.6 µM (active) in test [7]; 20.9 µM (active) in test [9]. The Potency in test [8] was 10.5 µM (active). Besides, the Potency entry in [2] and in [3] was “inactive” in each case.

As a reminder, the viability is a per cent measure of how many cells are alive, often set against a control. As to `N#CC1(c2cccc(C(=O)Nc3cc(Oc4ccc5nc(NC(=O)C6CC6)sc5n4)ccc3F)c2Cl)CC1`, in test [1], the activation is 23.6%. In addition, the Potency entry in test [2], in test [3], in test [7] and in test [8] was “inactive” in each case. The viability in test [10] is 82.7%.

Turning to `CC(C)(O)CC(=O)NCCn1ccc2ncnc(Nc3ccc(Oc4cccc(C(F)(F)F)c4)c(Cl)c3)c21`, the Potency in test [1] was 24.3 µM (active); in [4], 16.6 µM (active); in [5], 13.2 µM (active); in test [6] it was 14.8 µM (active); in [7], 14.8 µM (active); in [9], 16.6 µM (active). Also, the Potency entry in test [2] and in test [3] was “inactive” each time.

For `CC(C)(O)c1cc2nc(-c3cnc(N)nc3)nc(N3CCOCC3)c2s1`, the activation in [1] was 18.8%. Further, the Potency result in test [2] and in test [3] was “inactive” throughout. For the same compound, the Potency in test [4] is 1.32 µM (active); in test [5], 1.32 µM (active); in [6], 1.86 µM (active); in test [7], 0.332 µM (active).

On to `C=CC(=O)Nc1cc(Nc2nccc(-c3cn(C)c4ccccc34)n2)c(OC)cc1N(C)CCN(C)C`, for which the Potency is 3.79 µM (active) in test [1]; 3.72 µM (active) in [4]; 2.95 µM (active) in [5]; 5.25 µM (active) in test [6]; 4.68 µM (active) in test [7]; 8.33 µM (active) in [9]. In addition, in test [8], the Potency is 7.42 µM (active). In addition, the Potency result in test [2] and in [3] was “inactive” throughout.

Regarding `Fc1ccc(-c2nc(-c3ccccc3F)[nH]c2-c2ccncc2)cc1`, the activation in [1] was 17%. Besides, the Potency entry in test [2], in test [3], in test [4], in test [5], in test [6] and in test [9] was “inactive” each time. Besides, in [8], the Potency entry is “inactive”. Also, the Potency in test [7] is 4.17 µM (active).

In the case of `Clc1ccc(C2(c3ccc(-c4cn[nH]c4)cc3)CCNCC2)cc1`, the activation in test [1] is -10.3% and 1.79%. The Potency result in test [2] and in test [3] was “inactive” in each case. Further, the Potency in test [4] was 18.6 µM (active); in test [5] it was 4.17 µM (active); in test [6], 5.25 µM (active); in test [7], 18.6 µM (active); in test [9], 18.6 µM (active); in [8], 20.9 µM (active).

Consider `CCCCCN(CCC12CC3CC(CC(C3)C1)C2)C(=O)NCCCc1ccncc1`, for which the Potency was 23.9 µM (active) in test [1]; 18.6 µM (active) in test [4]; 13.2 µM (active) in test [5]; 16.6 µM (active) in [6]; 14.8 µM (active) in test [7]; 20.9 µM (active) in test [9]. For the same compound, in test [8], the Potency is 18.6 µM (active). Moreover, the Potency entry in test [2] and in [3] was “inactive” in each case.

Take `CC1=C(C(=O)Nc2cc3cn[nH]c3cc2F)C(c2ccc(Cl)cc2F)N=C(c2ccnc(Cl)c2)N1` (configuration not stated): the activation in test [1] was -24.2% and 5.36%. Moreover, the Potency entry in test [2] and in test [3] was “inactive” throughout. Further, the Potency in [4] is 16.6 µM (active); in [5], 5.9 µM (active).

For the compound `O=C(C1CC1)N1CC[C@@H](Cc2n[nH]c(=O)n2-c2ccc(-c3ccc4occc4c3)cc2)C1`, in [1], the activation is -2.33% and -15.1%. The Potency result in test [2], in test [3], in [7], in [9] and in [8] was “inactive” in each case. In [10], the viability is 95.8%.

As for `Cc1cc2c(F)c(Oc3ncnn4cc(OCC(C)OC(=O)C(C)N)c(C)c34)ccc2[nH]1` (configuration not stated), the activation in [1] was -1.79%. Also, the Potency entry in test [2] and in test [3] was “inactive” in each case. Further, the Potency in [4] and in test [5] was 11.8 µM (active) in each case.

`COc1nc(-c2ccc3c(c2)OCO3)n(-c2ccc(NC(=O)CSc3ccccc3)cc2)n1`: the activation in [1] is 2.57% and -11.7%. Further, the Potency result in test [2], in test [3], in test [7] and in [8] was “inactive” each time. Further, the viability in [10] is 97.5%.

Turning to `Nc1ncnc2c1c(COc1cccc(Cl)c1)nn2C1CCOCC1`, the activation in [1] is 15.2%. Moreover, the Potency result in [2], in test [3], in [7] and in [9] was “inactive” in each case. Also, in [10], the viability is 99.8%.

Consider `CC1=C[C@@H]2[C@@H]([C@@H](O)C[C@@]3(C)[C@H]2C[C@@H](C)[C@]3(O)C(=O)CO)[C@@]2(C)Cc3cnn(-c4ccccc4)c3C=C12`, for which, in [1], the activation is -34.9%. Also, the Potency entry in [2] and in test [3] was “inactive” throughout. Also, the Potency in [4], in test [5] and in test [6] was 18.6 µM (active) each time.

With `CC(=O)O[C@]1(C(C)=O)CC[C@H]2[C@@H]3C[C@H](C)C4=CC(=O)CC[C@]4(C)[C@H]3CC[C@@]21C`, in test [1], the activation was -7.53% and -21%. Further, the Potency entry in [2] and in test [3] was “inactive” in each case. The Potency is 14.8 µM (active) in [4]; 18.6 µM (active) in test [5]; 8.33 µM (active) in test [6]; 9.34 µM (active) in test [9]; 9.34 µM (active) in [8].
